# Measurements as given in the supplement of paper PMC3334620.
# Over roughly 33,000 sequences, “E-score (-0.5 to 0.5)” has its median near -0.035; the highest 2% begin near 0.34. For the sample, the highest values were picked, then their nearest neighbours and some sequences at random.
# Target: T1, Mot3 (UniProt P54785)
# T1 sequence: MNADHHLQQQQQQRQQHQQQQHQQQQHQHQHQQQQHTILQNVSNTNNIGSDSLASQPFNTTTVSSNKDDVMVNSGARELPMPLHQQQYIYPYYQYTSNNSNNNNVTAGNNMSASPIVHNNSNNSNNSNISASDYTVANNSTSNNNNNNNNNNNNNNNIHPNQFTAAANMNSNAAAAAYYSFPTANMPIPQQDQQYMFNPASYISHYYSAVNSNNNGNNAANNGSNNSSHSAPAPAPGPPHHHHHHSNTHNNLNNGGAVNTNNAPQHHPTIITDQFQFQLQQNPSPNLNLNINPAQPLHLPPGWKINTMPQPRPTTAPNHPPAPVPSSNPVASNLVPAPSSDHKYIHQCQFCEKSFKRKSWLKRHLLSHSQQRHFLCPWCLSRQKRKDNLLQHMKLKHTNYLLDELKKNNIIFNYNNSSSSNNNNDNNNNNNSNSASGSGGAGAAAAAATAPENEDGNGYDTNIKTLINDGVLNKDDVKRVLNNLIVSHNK
# Assay: PBM E-score (8-mer binding enrichment) (E-score (-0.5 to 0.5)); higher = stronger / more preferred TF binding
# Conditions: protein concentration: 200 nM; construct: GST-full length
# Protocol: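 Universal 'all 10-mer' protein binding microarrays (Agilent AMADID 015681) probed with GST-tagged S. cerevisiae TFs (full-length or DBD) made by in vitro transcription/translation (PURExpress), about 100-200 nM. Bound TF was detected with fluorescent anti-GST. Each ungapped 8-mer (which stands for itself and its reverse complement) is scored by the PBM enrichment score (E-score), a modified Wilcoxon-Mann-Whitney statistic from -0.5 to +0.5, computed with the Universal PBM Analysis Suite. Scale: above 0.35 generally sequence-specific binding.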
row,Sequence,PBM E-score
1,AATACGCG,0.354
2,GTAGGCTA,0.226
3,AGTACATA,0.362
4,ACGTGTAA,0.414
5,ACACTGAC,0.196
6,AAGGGTAT,-0.018
7,GTATGTGA,0.0776
8,CAGTGTTA,0.212
9,GCTTGTAA,0.318
10,GACATATA,0.125
11,GCGTGTGA,0.177
12,ATGCCTAG,0.199
13,CGCCTCCA,-0.0882
14,GATGTACA,0.259
15,CGAGAACG,-0.206
16,CCCTGCGA,-0.212
17,CACACGAC,0.0741
18,CCGCAGGC,0.272
19,CCTGTGCC,0.361
20,CAGGTAAC,0.39
21,CATGTAGA,0.39
22,AAATGCCT,0.377
23,GGCTCTGA,0.00444
24,GCTAACTA,0.00452
25,ACCTGTCA,-0.0178

row,Sequence,PBM E-score
1,TATTTCAA,0.159
2,CCGGTACA,0.0242
3,CCCTGGCC,-0.264
4,CGGAGGCC,-0.224
5,GGCGCCCC,-0.0368
6,ACAGCCAT,0.172
7,AAGCAGTG,0.0592
8,GTTTACAA,0.336
9,GAACTCGC,-0.0603
10,CGCGCCAA,-0.0132
11,ACACACGG,0.182
12,CAAGGATG,0.121
13,AGCAGTCA,0.0249
14,CCGGCAAG,-0.0693
15,CGGCACAG,-0.274
16,CAACACGG,0.302
17,GGAGGAAC,0.272
18,AGAGCCTG,0.341
19,CATGTTAC,0.332
20,GGGTAAGA,-0.146
21,AGGCACCA,0.492
22,GACTCCTA,-0.00028
23,ATTACCTG,0.336
24,ATGTAAAG,0.411
25,CACCAGAG,-0.0278

row,Sequence,PBM E-score
1,TTAGCTAA,-0.0988
2,CGTAGGCC,-0.0263
3,TAAATACA,0.366
4,CACAGGCG,0.277
5,AGTGTGTA,0.247
6,CGATTAAG,0.108
7,ACATAGGT,0.282
8,ACATGCCT,0.366
9,AACATAGA,0.2
10,CCTTTACG,0.172
11,AAGGTATA,0.113
12,ATTACGTA,0.354
13,AGTGATAG,0.0766
14,AGGCAAAT,0.479
15,ACTAGGCG,0.168
16,GACCTCGA,-0.139
17,GATACACA,0.14
18,AGGCAGAT,0.0714
19,CTGCAGTC,-0.106
20,TGAAGGAA,0.434
21,ACCAGCGT,-0.0988
22,TAAAGGTA,0.382
23,ATGGATTG,0.0625
24,ATTCCATG,0.0576
25,ACAATGGT,-0.058

row,Sequence,PBM E-score
1,GCACTCCC,-0.112
2,GATGTCAA,0.144
3,AACGGCGG,-0.117
4,ACGCTTCT,-0.0128
5,AGGAAAGG,0.371
6,GAGGCAGA,-0.164
7,CTCAGGCC,-0.129
8,CTAACACA,0.313
9,ACGCAATG,0.23
10,ATTACGTC,0.269
11,ATAACACA,0.332
12,ATATGTTA,0.284
13,AAGTGTAT,0.117
14,GCCTTTAC,0.357
15,AAACCGAA,-0.0393
16,AAGGGAAA,0.0842
17,ACCCTTTA,0.167
18,AAAGGAGA,-0.0548
19,GCATGATA,0.0933
20,CTAAGGAA,0.366
21,TAAGGCAA,0.472
22,GGTGTAAC,0.164
23,CCATCCGC,-0.164
24,CTGCCTAC,0.264
25,ACAGGATG,0.00887

row,Sequence,PBM E-score
1,ACGAAACT,-0.0505
2,CAAGGAAG,-0.00272
3,CTACAGAC,0.0592
4,CTTTCCTA,0.399
5,CGTGTTCA,0.273
6,TAAAACGA,0.0299
7,CACATGTC,0.196
8,CGGAGGCA,0.375
9,CAACAGTG,-0.0633
10,AACAGGAA,0.416
11,GAAGGGAA,-0.213
12,GCGTTCTA,-0.106
13,GCTAGGTA,-0.0278
14,GGGAAAAC,-0.195
15,AGTGCCGG,0.0259
16,TAGGGTCA,-0.0851
17,TTACATAA,0.408
18,GAGGTAAA,0.0852
19,GACACATC,-0.0862
20,ACCATTTC,-0.123
21,GGAGGCAA,0.437
22,CCCAGGCC,-0.191
23,CGTAATAA,0.288
24,CAAGTTGC,0.144
25,CTAAAGGC,0.35

row,Sequence,PBM E-score
1,GCCACAGA,-0.0635
2,TACCTTCA,0.376
3,CCAAGCGG,-0.135
4,ACATGCCA,0.304
5,ACAGGAAC,0.466
6,AACGTGCA,0.136
7,CGCGTTAG,0.187
8,AGCCATAC,-0.163
9,AAGGTGTG,-0.0849
10,ACCGAGAC,0.0166
11,GTCCGGAC,0.0843
12,AGTACCAG,-0.106
13,CCATACTC,-0.245
14,AATTACAC,0.402
15,AAAGGTAC,0.42
16,ATTGCCTA,0.482
17,ATAAGGCG,0.0672
18,CTAGACAC,0.0958
19,CCCTGAAA,-0.0551
20,AAACCTGG,0.0922
21,AGGAGTGC,-0.146
22,AAGACCGC,-0.139
23,GAGTGTAA,0.249
24,AATCTCTA,-0.0669
25,CCTTGTAA,0.392

row,Sequence,PBM E-score
1,ATGCACTC,-0.061
2,CCGACCAC,-0.189
3,GACACGTA,0.26
4,ATTACGTG,0.383
5,TAAAGTCA,0.0168
6,CGTCGCAC,-0.243
7,AAGATTGT,0.126
8,TCAGGAAA,0.394
9,AAGCAACG,0.0783
10,CTTTGGCC,0.0624
11,AGGCACGA,0.491
12,AAGGTAGC,0.149
13,ATGCAAAT,0.146
14,GCAGGAAA,0.451
15,GCACTTAA,0.133
16,CTCAGCAG,-0.113
17,TGAGAGAA,-0.0743
18,ACTTGCCC,0.0267
19,CGTGTTAG,0.354
20,AGCCTGTA,0.342
21,ATTTACAG,0.228
22,GCGCTCCA,-0.136
23,AGAGGAAC,0.0727
24,AACATGTG,0.278
